# Hits are enriched below; roughly 3.3% of the tested compounds scored in any of these assays.
# Sm TGR inh = S. mansoni TGR enzyme inhibition | hit rate 3% among 360,000 | purified TGR, DTNB reduction, TNB absorbance 405 nm | Q962Y6 | AID 485364 | Potency, µM (series often up to 114 µM), inactives show at the highest dose activity change, negative = inhibition, actives largely listed as inhibitors; further: on the % scale 0 is the no-effect control and ±100 the full control effect; nearly all actives have a fitted effect of over 60% in size
#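 Kinetic colorimetric format: TGR-catalysed, NADPH-driven DTNB reduction monitored via TNB absorbance. Enzyme dispensed at 20 nM; compound exposure 15 min at room temperature before reaction start.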
# RE007 growth inh = less growth of the S. pombe RE007 Vpr strain. S. pombe RE007 Vpr strain, BacTiter-Glo ATP luminescence, 24 h. Potency, µM (titrated, usually from 92.2 µM), for inactives: at the top dose activity change, negative = less growth, most hits filed as inhibitors. hit rate 0.21% among 360,000. AID 651644; active means well fitted falling curve with a large enough effect; inconclusive means small, poorly fitted or top-dose-only effect; inactive means no such curve, though single readings can be large or run the other way; further: on the % scale 0 is the no-effect control and ±100 the full control effect; nearly all actives have a fitted effect of over 50% in size
#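 Fission yeast strain RE007, carrying one chromosomally integrated HIV-1 vpr copy, was seeded at OD 0.01 in PMG+AL medium with 23 nL pinned compound. After 24 h at 30 °C and 99% humidity, viability was read by BacTiter-Glo luminescence.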
# AmpC no deterg = AmpC beta-lactamase inhibition without detergent. AmpC nitrocefin hydrolysis, absorbance 480 nm, 0.0001% Triton. Potency, µM (doses to about 57.1 µM), for the others: at the top dose activity change, negative = inhibition, most hits filed as inhibitors. hit rate 0.52% among 330,000. AID 485341;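 further: plate controls were no compound for no effect and no enzyme for full effect; nearly all actives have a fitted effect of over 20% in size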
# Target sequence (P00811 whole entry, looked up): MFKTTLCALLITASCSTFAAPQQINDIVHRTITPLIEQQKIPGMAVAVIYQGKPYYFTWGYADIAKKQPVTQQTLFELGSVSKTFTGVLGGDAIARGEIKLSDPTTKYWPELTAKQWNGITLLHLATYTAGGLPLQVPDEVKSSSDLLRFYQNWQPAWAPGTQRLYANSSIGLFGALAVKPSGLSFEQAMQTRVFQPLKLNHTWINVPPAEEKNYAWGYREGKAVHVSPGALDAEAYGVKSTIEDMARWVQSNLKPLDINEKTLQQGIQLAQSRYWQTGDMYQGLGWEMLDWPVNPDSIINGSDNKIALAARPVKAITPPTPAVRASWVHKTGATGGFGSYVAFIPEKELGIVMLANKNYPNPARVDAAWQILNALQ
#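 AmpC (5.3 nM in the dispensed reagent) in 20 mM phosphate pH 7.0 with 0.01% (detergent screen) or 0.0001% Triton X-100 was preincubated with compounds for 15 min at room temperature. Nitrocefin was then added from an 800 uM solution, and hydrolysis was followed at 480 nm.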
# TbPYK inhibitor = inhibitors of Trypanosoma brucei pyruvate kinase; TbPYK enzyme, Kinase-Glo Plus ATP luminescence, 45 min; hit rate 0.12% among 410,000; Potency, µM (top dose mostly 76.8 µM), without a hit: at the top dose activity, negative = inhibition, actives largely listed as inhibitors; Q57TT1; AID 624173; further: on the % scale 0 is the no-effect control and ±100 the full control effect; nearly all actives have a fitted effect of over 50% in size
#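 ADP (130 uM final) triggers the TbPYK reaction after compound addition; incubation is 45 min at room temperature. Kinase-Glo Plus is then added and luminescence imaged. Normalized data are fitted to concentration-effect curves.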
# AmpC inh detg = AmpC beta-lactamase inhibition with detergent present; P00811; AmpC hydrolysis of nitrocefin, absorbance 480 nm, 0.01% Triton; Potency, µM (highest dose often 114 µM), for the others: at the highest dose activity change, negative = inhibition, actives largely listed as inhibitors; hit rate 0.041% among 370,000;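 further: 0% = no-compound wells and -100% = no-enzyme wells; nearly all actives have a fitted effect of over 25% in size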
#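 AmpC (5.3 nM in the dispensed reagent) in 20 mM phosphate pH 7.0 with 0.01% (detergent screen) or 0.0001% Triton X-100 was preincubated with compounds for 15 min at room temperature. Nitrocefin was then added from an 800 uM solution, and hydrolysis was followed at 480 nm.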
# SARS PLpro yeast = blocks SARS-CoV papain-like protease in a yeast assay. Potency, µM (top dose mostly 32.9 µM), for the others: top-dose activity, positive = growth rescue, usual class: activators. hit rate 0.19% among 330,000. S. cerevisiae expressing SARS-CoV PLpro, growth rescue. AID 485353; calls by dose curve; further: 0% is about no effect; nearly all actives have a fitted effect of over 55% in size
# The depositor's hits bear a star; ? = inconclusive; . = no result given. Unless noted, the call rests on the fitted dose curve; in most records, active means well fitted curve in the direction sought with a large enough effect; inconclusive means small, poorly fitted or top-dose-only effect, or another doubt; inactive means no such curve, though single readings can be large; an effect the other way counts as inactive or inconclusive. Potency means the concentration at half of the fitted maximal effect.
SMILES,Sm TGR inh,RE007 growth inh,AmpC no deterg,TbPYK inhibitor,AmpC inh detg,SARS PLpro yeast
O=C(O)/C=C/c1ccc2ccccc2n1,8%,-6%,-18%,-5%,0%,-12%
C[C@@H]1O[C@@]2(CS1)CN1CCC2CC1,.,.,.,-7%,.,.
CCOc1ccc(NC(=O)CSC2=Nc3ccccc3C3=NC(CC(=O)NCc4cccs4)C(=O)N23)cc1 (stereo not given),1%,.,.,0%,0%,.
COc1ccc(Cn2nnnc2C(c2cc3ccc(OC)cc3[nH]c2=O)N2CCC(C)CC2)cc1 (stereo not given),28µM*,-7%,0%,-8%,0%,-2%
CC(=O)Nc1ccc(S(=O)(=O)Nc2cc(C)on2)cc1,.,.,.,3%,.,.
Cc1ccc(-c2csc(NC(=O)C3CSC4(C)CCC(=O)N34)n2)cc1 (stereo not given),56µM*,-4%,-14%,6%,-4%,8%
CCCCSc1nnc([C@@H]2CCCN2C(=O)OC(C)(C)C)o1,-4%,6%,64%,1%,32µM*,6%
C/C(=N\NC(=S)NC(C)C)c1ccccc1,0.4µM*,-19%,-16%,-2%,?,-3%
CCOC(=O)CCCCC(=O)c1[nH]c(=O)[nH]c1C[n+]1ccc(C)cc1,35µM*,-2%,-18%,-6%,3%,0%
CCOC(=O)C1CCCN(C(=O)c2nn(-c3ccc(OC)cc3)c(=O)c3c2c2ccccc2n3C)C1 (stereo not given),5%,.,.,-8%,-3%,.
Cc1ccc2c(=O)c(C(=O)c3cccc(Cl)c3)cn(CC(=O)NC3CCCCC3)c2n1,-2%,.,.,-3%,1%,.
COc1ccccc1C(=O)Nc1nnc(SCc2cc(=O)c3ccccc3[nH]2)s1,-1%,.,.,2%,16%,.
Cc1ccc(-n2c(C)c([N+](=O)[O-])c3ccc(O)cc32)cc1,8.9µM*,.,1%,.,2%,0%
O=c1c2cc(NC(=S)N3CCCC3)ccc2nc2n1CCCCC2,9%,10%,-9%,-4%,-1%,3%
O=C(NNC(=O)c1cc(F)c(F)cc1Cl)c1ccc(NS(=O)(=O)c2cccs2)cc1,-11%,0%,-26%,3%,3%,-3%
Oc1ccc(COC2CCCC2)c2cccnc12,18µM*,.,-7%,.,?,-2%
COc1ccc(N2CCN(C(=O)CCS(=O)(=O)c3ccc(C)cc3)CC2)cc1,25µM*,?,65%,2%,3%,0%
CCOc1ccc(NC(=O)C(=O)NCCCn2ccnc2)cc1,-11%,-11%,0.16µM*,9%,-5%,-1%
CCCN1CCC(=O)N([C@H](CSc2ccc(OC)cc2)c2ccccc2)CC1,22µM*,-3%,110%,-2%,-1%,-1%
CC(C)CS(=O)(=O)c1oc(-c2ccc(F)cc2)nc1S(=O)(=O)c1ccccc1,1.1µM*,.,.,-2%,-7%,.
COc1ccc(N2CCN(c3c4c(nc5nncn35)CCC4)CC2)cc1,0%,.,.,-3%,3%,.
CCOC(=O)C1=C(O)/C(=C\c2ccc(CNC(=O)C(=O)Nc3ccc(C)c(C)c3)o2)N=C1C,40µM*,.,-36%,.,?,18%
Cc1cc(Cl)ccc1OCCCC(=O)N1CCN(C(=O)c2ccco2)CC1,50µM*,22%,81%,-10%,-15%,-3%
COc1ccc(C(=O)Nc2nc(C)cc(C)n2)cc1,22µM*,4%,19%,-2%,1%,-2%

# Bioassay records deposited in PubChem by National Center for Advancing Translational Sciences (NCATS).
